Data from the supplement of paper PMC13380429.

tested on: Vero E6 infected with SARS-CoV-2; test: SARS-CoV-2 infection rate relative to infected DMSO; higher = more infection, active = 60 or less; conditions: 24 h

**Q.** For `CCn1nc(C2CCN(C(=O)CCO)CC2)nc1-c1cnc(N)c(-c2nnc(C(C)(C)C)o2)n1` (0.833333 µM), which SARS-CoV-2 infection rate is on record?
**A.** 94% (inactive)

**Q.** With `Cc1cnc(C(=O)NCCc2ccc(S(=O)(=O)NC(=O)NC3CCCCC3)cc2)cn1` [glipizide] (10 µM) as the molecule, how does the SARS-CoV-2 infection rate read?
**A.** 96% (inactive)

**Q.** With `CCOC(=O)c1cncn1[C@H](C)c1ccccc1` [etomidate] (10 µM) as the molecule, how does the SARS-CoV-2 infection rate read?
**A.** 110% (inactive)

**Q.** With `Nc1ccc(C(=O)Oc2ccccc2)c(O)c1` [phenyl-aminosalicylate] (10 µM) as the molecule, how does the SARS-CoV-2 infection rate read?
**A.** 104% (inactive)

**Q.** `CCn1cc(C(=O)O)c(=O)c2cc(F)c(N3CCNC(C)C3)c(F)c21` (configuration not stated) [lomefloxacin] (10 µM) was tested. Which SARS-CoV-2 infection rate did it give?
**A.** 96.5% (inactive)

**Q.** For `CCCCCCCCN=c1ccn(CCCCCCCCCCn2ccc(=NCCCCCCCC)cc2)cc1` [octenidine] (0.833333 µM), which SARS-CoV-2 infection rate is on record?
**A.** 108% (inactive)

**Q.** For `CN(C)CCc1c[nH]c2ccc(Cn3cncn3)cc12` [rizatriptan] (10 µM), which SARS-CoV-2 infection rate is on record?
**A.** 114% (inactive)

**Q.** How did the SARS-CoV-2 infection rate turn out when `NC(=S)N/N=C/c1coc2ccccc2c1=O.[Cl][Cu][Cl]` (10 µM) was run?
**A.** 110% (inactive)

**Q.** Which SARS-CoV-2 infection rate does the source give for `CC(=O)O[C@H]1C[C@@H]2CC[C@@H]3[C@H](CC[C@@]4(C)[C@H]3C[C@H](N3CC[N+](C)(C)CC3)[C@@H]4OC(C)=O)[C@@]2(C)C[C@@H]1N1CC[N+](C)(C)CC1` [pipecuronium] (10 µM) here?
**A.** 106% (inactive)

**Q.** Which SARS-CoV-2 infection rate does the source give for `O=c1cccc2n1C[C@@H]1CNC[C@H]2C1` [cytisine] (10 µM) here?
**A.** 114% (inactive)

**Q.** Which SARS-CoV-2 infection rate does the source give for `N[C@H](Cc1ccccc1)C(=O)O` [D-phenylalanine] (10 µM) here?
**A.** 104% (inactive)

**Q.** For `O=C1c2ccccc2-c2c(NCCc3ccccc3)c(=O)[nH]c3cccc1c23` (10 µM), which SARS-CoV-2 infection rate is on record?
**A.** 112% (inactive)

**Q.** How did the SARS-CoV-2 infection rate turn out when `CC(=O)NC1CCSC1=O` (configuration not stated) [citiolone] (10 µM) was run?
**A.** 107% (inactive)

**Q.** With `CC(=O)C1=C(O)C=C2Oc3c(C(C)=O)c(O)c(C)c(O)c3C2(C)C1=O` (stereo not drawn) [usniacin-(+)] (10 µM) as the molecule, how does the SARS-CoV-2 infection rate read?
**A.** 108% (inactive)

**Q.** How did the SARS-CoV-2 infection rate turn out when `O=C(O)CCc1ccc(NCc2cccc3c2CCCN3CCOc2ccccc2)cc1F` (10 µM) was run?
**A.** 110% (inactive)

**Q.** How did the SARS-CoV-2 infection rate turn out when `c1ccc2nc(C3=NCCN3)cnc2c1` (10 µM) was run?
**A.** 93% (inactive)

**Q.** `CCCC(=O)OCOC(=O)C1=C(C)NC(C)=C(C(=O)OC)C1c1cccc(Cl)c1Cl` (configuration not stated) [cleviprex] (10 µM) was tested. Which SARS-CoV-2 infection rate did it give?
**A.** 102% (inactive)

**Q.** Which SARS-CoV-2 infection rate does the source give for `CN1C(=O)CN=C(c2ccccc2)c2cc(Cl)ccc21` [diazepam] (10 µM) here?
**A.** 108% (inactive)

**Q.** With `COC1(C[S@@+]([O-])c2ccccc2)CCN(CCc2c[nH]c3ccc(F)cc23)CC1` (10 µM) as the molecule, how does the SARS-CoV-2 infection rate read?
**A.** 102% (inactive)

**Q.** Which SARS-CoV-2 infection rate does the source give for `C[C@]12CC[C@@H]3c4ccc(OC(=O)c5ccccc5)cc4CC[C@H]3[C@@H]1CC[C@@H]2O` [estradiol-benzoate] (10 µM) here?
**A.** 111% (inactive)

**Q.** For `O=C(O)c1ccc(NC(=O)[C@H](Cc2ccc(O)cc2)NC(=O)c2ccccc2)cc1` [bentiromide] (10 µM), which SARS-CoV-2 infection rate is on record?
**A.** 106% (inactive)

**Q.** How did the SARS-CoV-2 infection rate turn out when `CCOC(=O)C1=C(C)NC(C)=C(C(=O)OC)C1c1cccc(Cl)c1Cl` (configuration not stated) [felodipine] (10 µM) was run?
**A.** 112% (inactive)

**Q.** `Fc1ccc(Cl)cc1-c1nc(Nc2ccncc2)c2nccnc2n1` (10 µM) was tested. Which SARS-CoV-2 infection rate did it give?
**A.** 101% (inactive)

**Q.** How did the SARS-CoV-2 infection rate turn out when `O=C(Nc1cc(C(F)(F)F)cc(C(F)(F)F)c1)c1cc(Cl)ccc1O` [IKK-2-inhibitor-V] (10 µM) was run?
**A.** 104% (inactive)

**Q.** With `CS(=O)(=O)c1ccc(-c2cnc(NCc3ccco3)n3cnnc23)cc1` (10 µM) as the molecule, how does the SARS-CoV-2 infection rate read?
**A.** 83% (inactive)

**Q.** `CCOC(=O)c1ncn2c1CN(C)C(=O)c1cc(N=[N+]=[N-])ccc1-2` (10 µM) was tested. Which SARS-CoV-2 infection rate did it give?
**A.** 110% (inactive)

**Q.** `CC(C)(C)Cn1c(N)nc2ccc(-c3[nH]c(C(C)(C)C)nc3-c3ccc(F)cc3)nc21` (10 µM) was tested. Which SARS-CoV-2 infection rate did it give?
**A.** 111% (inactive)

**Q.** For `OCCOc1ccc(/C(=C(/CCCl)c2ccccc2)c2ccccc2)cc1` [ospemifene] (10 µM), which SARS-CoV-2 infection rate is on record?
**A.** 97.5% (inactive)

**Q.** With `OCCCNc1ccccc1` [3-anilinopropan-1-ol] (10 µM) as the molecule, how does the SARS-CoV-2 infection rate read?
**A.** 110% (inactive)

**Q.** For `CSc1cc2c(cc1C(F)(F)F)N(C(=O)Nc1cccnc1)CC2` (10 µM), which SARS-CoV-2 infection rate is on record?
**A.** 112% (inactive)

**Q.** How did the SARS-CoV-2 infection rate turn out when `CC1(COc2ccc3c(c2)ncn3-c2ccc3cccc(N4CCC(N)CC4)c3n2)COC1` [crenolanib] (0.833333 µM) was run?
**A.** 99.5% (inactive)

**Q.** With `c1ccc(-c2n[nH]cc2-c2ccnc3ccccc23)nc1` (10 µM) as the molecule, how does the SARS-CoV-2 infection rate read?
**A.** 114% (inactive)
